# Results reported in the supplement of paper PMC10849652.
# About 7,900 targets were measured; listed, in parts, are those with a hit and a random draw of the rest. About 0.6% of all pairs of compound and target were hits. Values without a mark were called inactive.
# What was measured:
# Assay in all cases: log2 fold change, soluble protein after heating vs DMSO (PISA); higher = thermal stabilisation; K562 cells, 10 uM, 30 min; active = over 0.2 and 3.5 SD of the protein, either way, in both replicates (recomputed)
# [1] = compound: CS(=O)(=O)c1ccc(-c2cnc(N)c(C(=O)Nc3ccccc3)n2)cc1
# In short: (§1)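 K562 cells at 2×10^6 cells/mL were exposed to 10 μM compound for 30 min, then aliquots were heated for 3 min across 48°C-58°C, pooled, and extracted in PBS containing 0.5% NP-40 at 4°C. The supernatant after 21,000xg for 90 min was taken as soluble protein and measured by TMTpro 16plex LC-MS/MS with channel sums equalised. Thermal stability is reported relative to control samples, with values from duplicates. Fold changes are given on a log2 scale.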
# crizotinib = compound: C[C@@H](Oc1cc(-c2cnn(C3CCNCC3)c2)cnc1N)c1c(Cl)ccc(F)c1Cl [crizotinib]
# In short: as §1
# [2] = compound: C[C@@H]1COCCN1C2=NC(=NC(=C2)C3(CC3)S(=O)(=O)C)C4=C5C=CNC5=CC=C4
# In short: as §1
# [3] = compound: C[C@H](C1=CC=C(C=C1)C(=O)NC2=C3C=CNC3=NC=C2)N
# In short: as §1
# duvelisib = compound: C[C@H](Nc1ncnc2nc[nH]c12)c1cc2cccc(Cl)c2c(=O)n1-c1ccccc1 [duvelisib]
# In short: as §1
# gandotinib = compound: Cc1cc(Nc2cc(CN3CCOCC3)c3nc(C)c(Cc4ccc(Cl)cc4F)n3n2)n[nH]1 [gandotinib]
# In short: as §1
# tozasertib = compound: Cc1cc(Nc2cc(N3CCN(C)CC3)nc(Sc3ccc(NC(=O)C4CC4)cc3)n2)n[nH]1 [tozasertib]
# In short: as §1
# [4] = compound: Cc1cc(SCc2sc(-c3ccc(C(F)(F)F)cc3)nc2C)ccc1OCC(=O)O
# In short: as §1
# doramapimod = compound: Cc1ccc(-n2nc(C(C)(C)C)cc2NC(=O)Nc2ccc(OCCN3CCOCC3)c3ccccc23)cc1 [doramapimod]
# In short: as §1
# ispinesib = compound: Cc1ccc(C(=O)N(CCCN)[C@@H](c2nc3cc(Cl)ccc3c(=O)n2Cc2ccccc2)C(C)C)cc1 [ispinesib]
# In short: as §1
# Sequence of UniProt Q9UEY8 (Q9UEY8 whole entry, looked up): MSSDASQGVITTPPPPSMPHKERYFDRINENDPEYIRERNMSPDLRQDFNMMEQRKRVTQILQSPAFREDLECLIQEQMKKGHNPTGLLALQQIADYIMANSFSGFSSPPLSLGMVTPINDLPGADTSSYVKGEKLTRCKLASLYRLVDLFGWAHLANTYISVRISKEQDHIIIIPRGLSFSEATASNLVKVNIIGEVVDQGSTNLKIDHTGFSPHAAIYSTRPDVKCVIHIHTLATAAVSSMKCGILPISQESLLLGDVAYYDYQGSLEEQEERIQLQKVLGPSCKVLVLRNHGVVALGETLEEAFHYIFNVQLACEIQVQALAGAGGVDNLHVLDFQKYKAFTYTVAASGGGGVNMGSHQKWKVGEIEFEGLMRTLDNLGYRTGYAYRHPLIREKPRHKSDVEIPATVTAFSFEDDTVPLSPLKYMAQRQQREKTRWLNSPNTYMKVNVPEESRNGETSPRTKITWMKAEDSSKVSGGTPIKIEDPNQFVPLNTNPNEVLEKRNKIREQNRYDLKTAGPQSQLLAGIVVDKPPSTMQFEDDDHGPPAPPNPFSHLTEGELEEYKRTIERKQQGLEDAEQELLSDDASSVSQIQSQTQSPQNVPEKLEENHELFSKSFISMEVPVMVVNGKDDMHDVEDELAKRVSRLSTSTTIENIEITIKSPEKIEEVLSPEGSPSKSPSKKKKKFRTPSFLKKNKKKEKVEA
# Sequence of UniProt P21283 (P21283 whole entry, looked up): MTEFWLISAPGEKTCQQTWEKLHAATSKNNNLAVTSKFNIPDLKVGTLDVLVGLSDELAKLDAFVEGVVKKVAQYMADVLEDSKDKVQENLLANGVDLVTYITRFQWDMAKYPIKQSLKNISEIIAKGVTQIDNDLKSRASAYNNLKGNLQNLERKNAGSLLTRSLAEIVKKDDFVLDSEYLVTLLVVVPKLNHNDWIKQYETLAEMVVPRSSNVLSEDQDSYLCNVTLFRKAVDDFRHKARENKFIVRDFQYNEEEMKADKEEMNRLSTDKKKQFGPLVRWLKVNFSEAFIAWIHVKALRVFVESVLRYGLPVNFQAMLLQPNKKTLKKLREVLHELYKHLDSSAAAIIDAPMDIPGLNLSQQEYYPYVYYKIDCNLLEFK
# Sequence of UniProt Q15057 (Q15057 whole entry, looked up): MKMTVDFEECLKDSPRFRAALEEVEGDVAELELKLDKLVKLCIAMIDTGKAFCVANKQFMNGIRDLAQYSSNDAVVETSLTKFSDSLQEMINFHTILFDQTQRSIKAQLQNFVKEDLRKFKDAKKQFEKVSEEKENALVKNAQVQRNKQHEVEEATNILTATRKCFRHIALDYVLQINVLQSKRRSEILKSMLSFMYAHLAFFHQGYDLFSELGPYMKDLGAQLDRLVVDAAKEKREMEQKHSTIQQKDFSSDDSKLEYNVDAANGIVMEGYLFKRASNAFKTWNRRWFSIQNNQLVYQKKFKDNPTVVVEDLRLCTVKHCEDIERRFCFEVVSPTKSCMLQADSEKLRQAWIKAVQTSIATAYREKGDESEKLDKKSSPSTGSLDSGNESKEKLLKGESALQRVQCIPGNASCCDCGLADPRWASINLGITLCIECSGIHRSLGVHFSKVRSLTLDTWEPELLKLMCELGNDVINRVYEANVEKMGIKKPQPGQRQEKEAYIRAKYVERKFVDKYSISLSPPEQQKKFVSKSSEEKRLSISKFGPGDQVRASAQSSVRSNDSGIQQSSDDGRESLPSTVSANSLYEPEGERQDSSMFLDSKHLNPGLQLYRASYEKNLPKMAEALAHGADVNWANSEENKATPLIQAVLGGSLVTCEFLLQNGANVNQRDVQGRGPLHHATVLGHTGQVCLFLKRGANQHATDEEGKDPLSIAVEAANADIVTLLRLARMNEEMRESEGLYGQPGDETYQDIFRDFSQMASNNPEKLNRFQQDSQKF
# Sequence of UniProt Q6QNY0 (Q6QNY0 whole entry, looked up): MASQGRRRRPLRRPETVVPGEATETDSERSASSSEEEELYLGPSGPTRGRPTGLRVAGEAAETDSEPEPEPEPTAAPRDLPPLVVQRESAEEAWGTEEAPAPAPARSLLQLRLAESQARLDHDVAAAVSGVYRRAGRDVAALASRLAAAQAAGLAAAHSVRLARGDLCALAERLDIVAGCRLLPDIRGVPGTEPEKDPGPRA
# Sequence of UniProt Q9BTE6 (Q9BTE6 whole entry, looked up): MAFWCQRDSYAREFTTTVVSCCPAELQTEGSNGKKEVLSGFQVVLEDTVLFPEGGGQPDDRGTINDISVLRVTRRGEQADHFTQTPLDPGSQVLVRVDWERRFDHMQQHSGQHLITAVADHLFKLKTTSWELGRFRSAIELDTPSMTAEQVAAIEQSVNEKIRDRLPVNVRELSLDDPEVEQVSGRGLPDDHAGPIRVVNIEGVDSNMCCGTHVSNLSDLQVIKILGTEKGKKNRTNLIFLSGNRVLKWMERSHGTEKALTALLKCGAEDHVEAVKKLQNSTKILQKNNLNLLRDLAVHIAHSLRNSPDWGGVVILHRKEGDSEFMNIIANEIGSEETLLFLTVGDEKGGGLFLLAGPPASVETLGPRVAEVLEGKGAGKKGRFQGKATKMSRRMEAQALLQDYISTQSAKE
# Sequence of UniProt Q13895 (Q13895 whole entry, looked up): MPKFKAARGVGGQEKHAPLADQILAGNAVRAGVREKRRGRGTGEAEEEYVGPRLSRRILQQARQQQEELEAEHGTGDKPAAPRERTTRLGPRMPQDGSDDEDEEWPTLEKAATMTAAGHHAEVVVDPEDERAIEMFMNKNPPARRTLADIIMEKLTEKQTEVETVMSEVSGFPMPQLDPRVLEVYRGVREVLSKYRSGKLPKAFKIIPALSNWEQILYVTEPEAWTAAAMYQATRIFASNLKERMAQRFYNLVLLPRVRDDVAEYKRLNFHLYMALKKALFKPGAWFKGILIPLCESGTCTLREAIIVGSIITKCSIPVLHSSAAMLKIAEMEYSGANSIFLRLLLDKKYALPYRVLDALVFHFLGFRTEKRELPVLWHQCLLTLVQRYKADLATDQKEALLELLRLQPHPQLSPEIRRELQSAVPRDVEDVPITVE
# Sequence of UniProt Q9NQ11 (Q9NQ11 whole entry, looked up): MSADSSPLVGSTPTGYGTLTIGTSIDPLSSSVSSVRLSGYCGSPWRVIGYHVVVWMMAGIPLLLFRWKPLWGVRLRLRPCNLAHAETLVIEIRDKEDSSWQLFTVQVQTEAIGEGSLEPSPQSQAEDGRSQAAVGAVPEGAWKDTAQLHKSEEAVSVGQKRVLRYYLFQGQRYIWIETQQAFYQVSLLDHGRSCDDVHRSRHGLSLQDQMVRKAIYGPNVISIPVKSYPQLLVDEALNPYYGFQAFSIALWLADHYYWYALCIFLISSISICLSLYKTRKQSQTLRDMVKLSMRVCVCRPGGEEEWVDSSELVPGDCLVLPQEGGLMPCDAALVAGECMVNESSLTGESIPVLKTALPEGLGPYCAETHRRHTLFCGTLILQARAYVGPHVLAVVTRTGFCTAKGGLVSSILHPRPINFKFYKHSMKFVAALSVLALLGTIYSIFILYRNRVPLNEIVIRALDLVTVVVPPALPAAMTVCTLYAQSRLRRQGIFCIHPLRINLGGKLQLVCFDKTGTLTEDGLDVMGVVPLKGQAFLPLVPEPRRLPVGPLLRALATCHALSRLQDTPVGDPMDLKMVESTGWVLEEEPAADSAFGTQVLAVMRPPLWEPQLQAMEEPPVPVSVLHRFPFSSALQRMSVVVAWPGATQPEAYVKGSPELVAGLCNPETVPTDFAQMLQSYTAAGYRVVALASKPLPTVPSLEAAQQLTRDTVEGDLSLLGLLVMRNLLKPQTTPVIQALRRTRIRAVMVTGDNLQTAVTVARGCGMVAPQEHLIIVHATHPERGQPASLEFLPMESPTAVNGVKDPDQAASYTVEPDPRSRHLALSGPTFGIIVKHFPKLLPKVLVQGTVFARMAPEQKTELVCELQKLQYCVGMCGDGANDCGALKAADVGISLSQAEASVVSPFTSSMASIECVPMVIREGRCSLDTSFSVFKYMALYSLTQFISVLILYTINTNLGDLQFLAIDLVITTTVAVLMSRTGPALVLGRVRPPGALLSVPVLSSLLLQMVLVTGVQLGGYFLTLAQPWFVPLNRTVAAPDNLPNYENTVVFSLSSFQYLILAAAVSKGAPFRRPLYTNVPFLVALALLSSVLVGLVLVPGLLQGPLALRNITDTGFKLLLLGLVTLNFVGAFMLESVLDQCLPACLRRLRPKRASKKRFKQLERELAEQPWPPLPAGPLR
# Sequence of UniProt Q9UKV5 (Q9UKV5 whole entry, looked up): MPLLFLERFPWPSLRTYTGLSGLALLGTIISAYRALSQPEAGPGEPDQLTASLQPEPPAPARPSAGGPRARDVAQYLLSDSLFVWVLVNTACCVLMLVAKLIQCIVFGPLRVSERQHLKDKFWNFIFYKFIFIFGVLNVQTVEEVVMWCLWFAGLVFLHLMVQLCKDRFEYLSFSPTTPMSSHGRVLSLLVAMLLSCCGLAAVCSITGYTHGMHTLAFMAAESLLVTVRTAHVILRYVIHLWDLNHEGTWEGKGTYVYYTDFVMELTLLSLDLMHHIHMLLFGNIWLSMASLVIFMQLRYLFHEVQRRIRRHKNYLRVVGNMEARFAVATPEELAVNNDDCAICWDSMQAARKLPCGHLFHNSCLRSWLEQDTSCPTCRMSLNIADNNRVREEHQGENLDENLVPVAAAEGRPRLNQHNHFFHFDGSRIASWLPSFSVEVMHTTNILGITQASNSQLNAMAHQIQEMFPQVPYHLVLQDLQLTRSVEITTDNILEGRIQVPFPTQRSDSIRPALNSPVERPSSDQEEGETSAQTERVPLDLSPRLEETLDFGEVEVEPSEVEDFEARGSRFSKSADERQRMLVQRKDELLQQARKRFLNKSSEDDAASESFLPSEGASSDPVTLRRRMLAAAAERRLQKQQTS
# Sequence of UniProt Q9Y3D8 (Q9Y3D8 whole entry, looked up): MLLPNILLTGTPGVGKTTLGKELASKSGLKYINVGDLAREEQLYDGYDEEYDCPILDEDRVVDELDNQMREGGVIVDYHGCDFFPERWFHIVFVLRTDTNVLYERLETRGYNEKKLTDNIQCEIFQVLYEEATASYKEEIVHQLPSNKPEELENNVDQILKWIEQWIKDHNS
# Sequence of UniProt P56385 (P56385 whole entry, looked up): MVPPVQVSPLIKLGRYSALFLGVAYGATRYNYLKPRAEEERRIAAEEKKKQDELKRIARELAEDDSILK
Target,log2 fold change [1],log2 fold change (crizotinib),log2 fold change [2],log2 fold change [3],log2 fold change (duvelisib),log2 fold change (gandotinib),log2 fold change (tozasertib),log2 fold change [4],log2 fold change (doramapimod),log2 fold change (ispinesib)
AARS2 (UniProt Q5JTZ9),0.017,-0.04,0.138,-0.03,0.053,-0.058,-0.039,0.036,0.026,-0.223 (active)
ACAP2 (UniProt Q15057),0.032,0.033,0.069,0.023,0.023,-0.07,0.026,0.047,-0.059,0.002
ADAM15 (UniProt Q13444),0,0.097,0.015,-0.047,0.119,-0.047,-0.067,-0.047,0.033,-0.119
ACSL4 (UniProt O60488),0.02,-0.338 (active),0.07,0.099,0.045,-0.089,0.032,0.151,0.01,-0.311 (active)
ACSL3 (UniProt O95573),0.009,-0.013,0.011,-0.024,0.043,-0.046,0.001,0.097,-0.033,-0.024
AK6 (UniProt Q9Y3D8),0.151,-0.156,0.175,0.115,0.075,-0.049,0.036,0.065,0.008,-0.085
BAIAP2 (UniProt Q9UQB8),0.023,-0.115,0,-0.039,0.014,-0.053,-0.061,0.08,0.086,-0.057
ATP6V1C1 (UniProt P21283),-0.05,0.1,-0.05,0.14,0.049,0.033,0.116,0.041,0.015,0.122
ARFGEF1 (UniProt Q9Y6D6),0.03,-0.135,0.022,0.052,0.021,-0.014,0.049,0.004,0.067,-0.024
AGPS (UniProt O00116),0.016,-0.038,0.048,-0.053,0.099,-0.047,-0.005,0.19,0.018,0.015
BLOC1S3 (UniProt Q6QNY0),-0.001,0.014,0.116,0.065,0.068,-0.132,-0.012,-0.052,-0.038,0.012
ARAF (UniProt P10398),0.012,-0.093,0.059,0.112,-0.009,0.039,-0.074,0.081,-0.035,-0.051
BYSL (UniProt Q13895),-0.003,-0.049,0,0.05,-0.041,-0.012,0.1,0.135,0.037,-0.094
AARSD1 isoform 3 (UniProt Q9BTE6),0.062,0.054,0.012,0.013,-0.04,-0.081,0.055,0.038,-0.05,0.067
ATOX1 (UniProt O00244),-0.051,-0.057,0.235,-0.269,0.144,0.068,0.038,-0.071,0.051,0.212
ANP32E (UniProt Q9BTT0),-0.021,0.055,0.12,-0.16,0.036,-0.082,0.096,0.026,-0.014,0.002
ATAD1 (UniProt Q8NBU5),0.004,0.021,-0.013,0.074,-0.032,0.144,-0.013,0.113,-0.003,-0.063
ABHD17A isoform 2 (UniProt Q96GS6),-0.027,-0.135,-0.03,-0.015,-0.008,-0.283,-0.024,0.016,0.004,-0.129
ARHGAP1 (UniProt Q07960),0.011,0.154,0.038,-0.003,0.057,0.011,0.046,0,-0.039,0.235 (active)
ATP5ME (UniProt P56385),-0.016,0.101,0.102,-0.046,0,0.001,0.008,-0.016,0.033,0.078
ATP6V0A2 (UniProt Q9Y487),-0.002,-0.197,-0.048,0.07,-0.062,-0.006,0.014,0.064,0.09,-0.18
ADD1 isoform 3 (UniProt P35611),0.018,0.005,-0.011,-0.109,0.011,-0.054,-0.008,-0.015,0.001,0.045
ATP13A2 (UniProt Q9NQ11),-0.012,-0.214,0.031,0.008,0.105,0.01,-0.006,0.018,0.025,-0.363 (active)
ATP1A1 (UniProt P05023),0.032,0.165,0.028,-0.117,0.029,-0.049,-0.061,-0.035,-0.047,0.106
ATP1B3 (UniProt P54709),0.053,0.111,0.027,-0.152,0.028,-0.013,-0.019,-0.04,-0.042,0.165
ADD3 (UniProt Q9UEY8),0,0.023,0.018,-0.079,0.023,-0.029,-0.053,-0.059,0.016,0.061
AMFR (UniProt Q9UKV5),-0.008,-0.04,0.018,-0.034,0.028,0.012,-0.029,0.071,0.057,-0.331 (active)
AKR1C3 (UniProt P42330),-0.101,0.028,-0.009,-0.035,0.23,0.005,-0.059,0.078,-0.012,0.371
ATIC (UniProt P31939),0.108,0.092,0.101,-0.083,0.023,0.066,0.018,-0.015,-0.029,0.096
